From ChEMBL document CHEMBL4513216, “Probing the Open Global Health Chemical Diversity Library for Multistage-Active Starting Points for Next-Generation Antimalarials” (ACS Infect Dis, 2020)
The campaign covered roughly 69,000 compounds. About 8,600 (12%) showed an effect of 50% or more. This excerpt belongs to a sample that is enriched for strong results.

System: Plasmodium berghei
Experiment: Screen against P. berghei liver stage (PbLuc), transformed with Luciferase, at 10uM
Assay type: functional, HepG2
Conditions: tested at 10 uM

Row | SMILES | INHIBITION [%]
1 | O=C(c1ccc2ncsc2c1)N1CCC(C(=O)O)(n2cccn2)CC1 | -0.529
2 | O=C(O)CC1CN(Cc2ccccc2)CCO1 (stereo not given) | 22.1
3 | CC(C)(C)c1cc(NC(=O)CN2CCCC2Cn2cccn2)on1 (stereo not given) | 53
4 | COCCC(=O)N1CCCC2(CCC(=O)N2CCOC)CC1 (stereo not given) | 54.9
5 | O=S1(=O)COCCN1Cc1ccc(Cl)c(Cl)c1 | -12.5
6 | CCCN1CCC(N2CCC(Cn3cc(CC(C)O)nn3)CC2)CC1 (stereo not given) | 25.3
7 | COCC(=O)N1CCCCC1c1ccnc(Nc2ncc(C)s2)n1 (stereo not given) | 48.4
8 | NC1CCCc2c1cnn2-c1cc(F)cc(F)c1 (stereo not given) | -19.1
9 | CS(=O)(=O)NCC(=O)NC1CCCN(c2ccccn2)C1 (stereo not given) | 7.605
10 | CN(C)CCCNC(=O)c1nnsc1-c1ccccc1 | 15.9
11 | Cc1nnc(SC2CCN(c3sccc3C#N)C2=O)[nH]1 (stereo not given) | 40.7
12 | O=C1C[C@H]2[C@@H](CCN2C(=O)c2ccoc2)N1CCN1CCOCC1 | -6.23
13 | O=C(Nc1ccccc1)C1CCCN(c2cc(-n3cncn3)ncn2)C1 (stereo not given) | 50.2
14 | Cn1cnc2ccc(NC(=O)CCCn3cccn3)cc2c1=O | 2.84
15 | CCCN1CCC(CC(=O)NCc2cc(O)ncn2)CC1 | 28.7
16 | CCO[C@@H]1CO[C@@]2(CCCN(S(=O)(=O)c3ccccc3)C2)C1 | 64.9
17 | CN(Cc1cc(C(C)(C)C)n[nH]1)C(=O)c1ccccc1C1CCNC1 (stereo not given) | -23.2
18 | CCN1CCN(c2ccc(CNC(=O)c3cc(C)on3)cn2)CC1 | 25.6
19 | CN(C)C(=O)N1CCN(C(=O)c2ccc(Cl)c(Cl)c2)C(C)(C)C1 | 14.1
20 | NC(=O)c1cn2cc(-c3ccccc3Cl)n(CC3CC3)c(=O)c2n1 | 5.46
21 | Cc1cc(S(=O)(=O)N2CCCc3ccccc32)sc1C(=O)O | 37.1
22 | Cc1nc([C@@H]2C[C@@H]3CCN(C(=O)Cc4cccs4)C[C@H]3O2)no1 | 11.6

Row | SMILES | INHIBITION [%]
23 | CCNC(=O)N1CC2=CC(C)(C)COc3ccc(OC)c(c32)C1 | 22.2
24 | CCNC(=O)NCCCn1nc2ccccn2c1=O | -12.2
25 | Cc1nn(-c2ccccc2)c(C)c1CN1CCNCC1 | 40.9
26 | CC(C)CC(CC(C)C)NC(=O)c1ccn(C)c(=O)c1 | 1.51
27 | c1cnnc(N[C@@H]2CC[C@@H]3CN(Cc4ccc5cc[nH]c5c4)C[C@@H]32)c1 | -4.68
28 | O=C(c1cccc2ncccc12)N1CCCC(n2ccnc2)C1 (stereo not given) | 27.72
29 | Cc1ncsc1CCN(C)Cc1ccc(CO)o1 | 57.6
30 | CN(C)C(C(=O)N1CCSCC1)c1ccccc1F (stereo not given) | 32.8
31 | Cc1ocnc1C(=O)N(C)[C@@H]1CC[C@@H](n2ccnc2C)[C@@H]1O | 45.9
32 | Cc1cnn(C2CN(CC(O)c3ccc4c(c3)OCCO4)C2)c1 (stereo not given) | 23.2
33 | COCCC(=O)N1CCOCC2(CCN(Cc3cccs3)C2)C1 (stereo not given) | -5.31
34 | Cc1ccc(N2CCCN(C(=O)c3cn(C)c4ccccc34)CC2)nn1 | 87.2
35 | COc1ccccc1N1CCN(C(=O)COc2c(C)occc2=O)CC1 | 1.04
36 | OC(c1ccccn1)C1CCN(Cc2cc3n(n2)CCCNC3)CC1 (stereo not given) | 51.2
37 | Cn1cccc1C(=O)N1CCCC2(CCCN2Cc2cccnc2)C1 (stereo not given) | 56.9
38 | c1cnc(N2CCO[C@H]3[C@H](OCC4CCOCC4)CC[C@@H]32)nc1 | 21.6
39 | CC(C)Nc1nc2c(s1)C(=O)CN(C)C2 | 35.2
40 | CSCc1nc(CCNC(=O)c2cnn(C(C)C)c2)cs1 | 33.4
41 | O=C(CCN1C(=O)CCC1=O)Nc1ccc(OCC(F)(F)F)nc1 | 39.4
42 | O=C(CNCCn1cccn1)NCC1(c2ccccc2)CCCC1 | -23.9
43 | Cc1ccc(CN2CCn3c(C(=O)N(C)C)cnc3C2)s1 | 42.1
44 | CN1CCN(Cc2ccc(-c3ccc(C(N)=O)cc3)nc2)CC1 | 24.2

Row | SMILES | INHIBITION [%]
45 | Cc1cccc(-c2cccc(CC3(C(=O)O)CCOCC3)c2)c1 | 13.5
46 | OCCNC1CCc2cc3c(cc21)OCCO3 (stereo not given) | 55.1
47 | CCOCC1CN(C(=O)c2cc(C)oc2C)Cc2c1cnn2C (stereo not given) | 36.2
48 | O=C(CCO)N1C[C@H]2CN(c3ccccc3)C(=O)[C@H]2C1 | -73.8
49 | O=C(CCc1nnc2ccccn2c1=O)NCc1ccc2c(c1)OCO2 | 57
50 | Cc1cccc2c1cnn2CCCNC(=O)c1cnn(C)c1 | -17.2
51 | CC(C)CN1CCCC12CCN(c1nncs1)C2 (stereo not given) | 37.8
52 | N#Cc1ccc(CN2CCCN(CCCn3cncn3)CC2)cc1 | 56.5
53 | CC(=O)N1N=C(COc2ccc3c(c2)OCO3)OC1c1ccc(C)cc1 (stereo not given) | -51.1
54 | CCC(=O)Nc1cccc(OCC(=O)N2CC=CC2C(C)C)c1 (stereo not given) | -16.6
55 | COc1c(C)cnc(CNC(=O)CCOCC(C)C)c1C | -74
56 | COc1c(CNCc2ccc(N3CCCC3)nc2)c(C(C)C)nn1C | 7.95
57 | CCOc1cc(CNC(=O)NCc2nc(C)c(C)s2)ccn1 | 30.1
58 | NC(=O)NC1CCN(Cc2ccccc2OCC(F)(F)F)CC1 | 6.7
59 | COc1ccc(-c2n[nH]c(C)c2CC(=O)NCC2CCCO2)cc1 (stereo not given) | 39.7
60 | CCCc1cc(C(=O)N(C)Cc2cccc3ncccc23)n(C)n1 | 46.8
61 | CC(C)(C)n1cc(C#N)cc1NC(=O)CCNC(=O)c1ccco1 | 26.5
62 | CC(C)Nc1nc2c(s1)C(=O)CN(C(=O)NCc1ccccc1)C2 | 73.8
63 | O=C1CCCN1CC1CN(CC2CCOCC2)Cc2nccn2C1 (stereo not given) | 57.4
64 | Cc1nc(C)n(CCC(=O)N2CCc3ncc(Cl)cc3C2)n1 | 24.4
65 | NC(=O)COc1ccc(CNCc2ccc(Cl)c(F)c2)cc1 | 0.426
